Shiga inhibitor – inhibitors of Shiga toxin in Vero cells. inhibition, % at 38.7 µM. 290,000 compounds, 9.2% hits. Vero cells, Shiga toxin protein synthesis inhibition reporter; in the data active means inhibition mostly above about 28%, no sharp cut-off; inactive means mostly below about 43%; further: 0% is about no effect
CHX counter – counter-screen hit for Shiga toxin inhibitors, cycloheximide. cell reporter, cycloheximide protein synthesis inhibition counterscreen. max response, %. 300,000 compounds, 12% hits. AID 2314; in the data active means max response mostly above about 13%, no sharp cut-off; inactive means mostly below about 14%; further: read at 38.3 µM for the half of the compounds with a filed dose; 0% is about no effect
NS1 inh – influenza NS1 inhibition | Potency, µM (doses to about 46.1 µM), for the others: at the highest dose activity, positive = more growth | 270,000 compounds, 0.4% hits; further: potency means the concentration at half of the fitted maximal effect; actives are rising curves; nearly all actives have a fitted effect of over 50% in size
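OD600 was taken as the measure of yeast growth restored by compound in an NS1-expressing S. cerevisiae strain. Cells had been washed out of glucose medium and diluted 1:100 into galactose -URA medium, pH 6.0.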
SARS PLP yeast – SARS-CoV PLP inhibition in yeast; AID 485353; 330,000 compounds, 0.19% hits; Potency, µM (highest dose often 32.9 µM), for inactives: top-dose activity, positive = growth rescue, usual class: activators; S. cerevisiae expressing SARS-CoV PLpro, growth rescue; further: potency means the concentration at half of the fitted maximal effect; 0% is about no effect; nearly all actives have a fitted effect of over 55% in size
Pf growth 96h – P. falciparum growth inhibition at 96 hours; P. falciparum luciferase reporter growth, 96 h; Potency, µM (highest dose often 28.7 µM), for inactives: at the highest dose activity change, negative = inhibition, most hits filed as inhibitors; 320,000 compounds, 6.9% hits; active means well fitted inhibition curve with a large enough effect; inconclusive means small, poorly fitted or top-dose-only effect, or another doubt; inactive means no such curve, though single readings can be large or run the other way; further: potency means the concentration at half of the fitted maximal effect; on the % scale 0 is the no-effect control and ±100 the full control effect
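Two-generation exposure (96 h) targets delayed-death phenotype. Reporter parasites carrying integrated firefly luciferase, in red cells at 2% hematocrit and 0.05% parasitemia final, kept at 37 C, 5% CO2; luminescence loss indicates inhibition.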
Pf growth 48h – P. falciparum growth inhibition at 48 hours (one generation). P. falciparum luciferase growth in erythrocytes, 48 h. Potency, µM (doses to about 28.7 µM), for inactives: top-dose activity change, negative = inhibition, hits mostly inhibitors. 310,000 compounds, 5.9% hits; active means well fitted inhibition curve with a large enough effect; inconclusive means small, poorly fitted or top-dose-only effect, or another doubt; inactive means no such curve, though single readings can be large or run the other way; further: potency means the concentration at half of the fitted maximal effect; on the % scale 0 is the no-effect control and ±100 the full control effect
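First compound was added to culture medium, then infected red cells at 0.1% parasitemia and 2% hematocrit (final). After incubation at 37 C under 5% CO2, luciferase detection reagent was dispensed and light output recorded.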
Active calls of the source: *; ? = inconclusive; · = no result given. Shown are actives, neighbours in structure and some others; about 21% of the full set was active somewhere. Unless noted, the call rests on the fitted dose curve.

SMILES	Shiga inhibitor	CHX counter	NS1 inh	SARS PLP yeast	Pf growth 96h	Pf growth 48h
O=C(Cn1cccc1)Nc1ccc(F)cc1F	-1	-3	0%	16%	?	7%
C[N+]1(NCC[N@@+]2(C)CCc3ccccc3C2)CCCCC1	·	·	2%	·	·	·
CC1(C)CC(=O)C(N=Nc2ccc(OC(F)F)cc2)=C(O)C1	79*	57*	·	-2%	26%	23%
COc1ccc(OC)c(NC(=O)CC(NCCC2=CCCCC2)C(=O)O)c1 (centres undefined)	-24	6	4%	0%	?	0%
COc1ccc(CNC(=O)CCSCc2ccccc2C)cc1	26	1	·	0%	3.3µM*	25%
CCSc1nc2sc3c(c2c(=O)[nH]1)CC(C)(CC)OC3 (centres undefined)	-6	8	8%	1%	21%	?
Cc1cc(C)nc(SCc2ccc(F)cc2)n1	4	-2	3%	0%	5%	2%
CC1COc2ccccc2N1S(=O)(=O)c1ccc(Cl)cc1 (centres undefined)	-4	6	·	-4%	?	10µM*
Cc1ccnc(NC(=O)c2ccccc2NC(=O)C(C)(C)C)c1	-2	0	-4%	-9%	?	?
CCc1ccc(NC(=S)NCc2ccccc2)cc1	142*	34*	·	3%	?	10%
COc1ccc(CC(=O)NCC2CCCN(Cc3ccc(OC(F)(F)F)cc3)C2)cc1 (centres undefined)	-11	-2	11%	-3%	?	9.3µM*
CCCCCSc1cc(O)c(C(CNC)C(C)C)cc1OC (centres undefined)	-2	-5	-4%	-2%	0.47µM*	0.41µM*
c1ccc(CN2CCN(c3nc4ccccc4s3)CC2)cc1	96*	53*	0%	0%	132%	117%
Cc1cc(C(F)(F)F)c2c(=O)[nH]c(=O)n(Cc3ccccc3)c2n1	-12	-6	-1%	5%	?	-7%
C=CCn1c(=O)c(C(=O)NC2CC2)c(O)c2cc(OC)c(OC)cc21	-2	-2	-6%	-4%	12µM*	5%
CCCSc1nnc(NC(=O)Nc2ccc(F)cc2)s1	29	32*	-17%	-16%	0%	?
O=C(CSc1nnc(CNC(=O)c2ccco2)o1)Nc1cccc(Cl)c1	-8	-1	-5%	8%	5.9µM*	15%
CN(C(=O)C1CCN(S(=O)(=O)c2cccc3nonc23)CC1)C1CCCCC1	1	-7	-16%	1%	?	-8%
C=Cn1c(P(=S)(N2CCOCC2)N2CCOCC2)cc2c1CCCC2	-9	-5	0%	-5%	21%	12µM*
COCCNC(=S)NNC(=O)CSCc1ccc(Cl)cc1Cl	43*	-3	-1%	-1%	-11%	-10%
O=C(CCN1C(=O)/C(=C\c2ccccc2)SC1=S)NNC(=O)c1cccnc1	8	2	1%	17%	-47%	14%
COc1cc(SC)ccc1C(=O)Nc1cccc(C2OCCCO2)c1	71*	32*	·	-3%	321%	47%
Oc1oc(-c2ccccc2)nc1C=Nc1cccc2ccccc12	26	20*	-7%	-15%	1%	-15%
COC(=O)c1ccc(N2NC(=O)/C(=C/c3cc(OC)c(OC)c(OC)c3)C2=O)cc1	-7	-8	5%	3%	25%	?
CCCSc1ccc2nc(-c3ccccc3)cn2c1	12	17	-16%	-10%	0%	-24%
SMILES	Shiga inhibitor	CHX counter	NS1 inh	SARS PLP yeast	Pf growth 96h	Pf growth 48h
O=C1[C@@H]2Cc3c([nH]c4ccccc34)C(c3ccc(Cl)cc3)N2C(=O)CN1CCO (some centres undefined)	18	-4	-4%	-2%	10%	?
CC(C)(C)c1ccc(NC(=S)NCCc2ccccn2)cc1	29	17*	-5%	-2%	?	-33%
O=C(NCc1cccs1)c1cc(C2CC2)on1	64*	22*	10%	-2%	92%	54%
Cc1ccc(C)c(C(=O)CCC(=O)NCc2ccc(Cl)cc2)c1	-2	7	·	-3%	?	-11%
CN(Cc1ccc(C(C)(C)C)cc1)C(=O)c1ccc2c(=O)n3c(nc2c1)CCC3	·	·	·	0%	?	13µM*
CCCn1nnnc1NCc1ccc(Cl)cc1Cl	-3	-3	-6%	-1%	-7%	-1%
Cc1ccc(NC(=O)CCC(=O)OCC(=O)c2ccc(Oc3ccc([N+](=O)[O-])cc3)cc2)cc1	-5	-3	13%	-22%	-23%	-5%
O=C1NC(c2ccc3c(c2)OCO3)Nc2ccccc21 (centres undefined)	-12	-2	8%	2%	?	38%
COc1cc2c(cc1OC)CN(C(=O)C1CCN(S(=O)(=O)c3ccccc3F)CC1)CC2	-4	-10	5%	0%	?	-19%
Nc1ccc(NC(=O)c2cccs2)cc1	23	21*	2%	-1%	-8%	32%
FC(F)(F)c1cccc(/C=N/NC(=S)NC2CCCCC2)c1	-10	-2	·	-1%	?	?
COc1ccc(-c2csc(/C(C#N)=C\c3ccc(O)c([N+](=O)[O-])c3)n2)cc1OC	2	5	10%	3%	?	8.3µM*
Cc1ccc(OCC(=O)NCc2cccs2)cc1	29*	27*	-5%	4%	·	37%
CC/C(C)=N/Nc1nc(-c2cc3cccc(OC)c3oc2=O)cs1	53*	47*	7%	-1%	34%	110%
CCCN(CC(=O)Nc1ccccc1C)C(=O)c1nn(CC)c(=O)c2ccccc12	·	·	·	-2%	?	?
COc1ccc(CCN(C(=O)c2ccccc2)C2=CC3CCC(C2)N3C)cc1OC (centres undefined)	-2	3	4%	6%	·	0%
CC(C)NC(=O)NC(=O)COC(=O)c1ccc([N+](=O)[O-])cc1Cl	-12	-1	·	0%	46%	?
Cc1nc2ccccc2c(=O)n1/N=C/c1cc(Br)ccc1O	24	8	-9%	25%	-17%	?
Cc1nc(N)sc1C(=O)N1N=N1	-7	-2	3%	-1%	32%	32%

Bioassay records deposited in PubChem by National Center for Advancing Translational Sciences (NCATS).
